Reference: the supplement of paper PMC6555819

Assays:
Assay in all cases: PBM binding z-score (relative to random genomic background probes); higher = stronger binding; sequences stand for … in GC…GCGATTGACAGCGTAGAATGAAGG
[1] = tested on: FXR:RXRa (NR concentration 270 nM, RXRa partner concentration 90 nM)
Summary of the method: (§1)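 The probes on custom Agilent 4×180K protein-binding microarrays were double-stranded, with 34-nt variable regions bearing direct-repeat seeds, single-nucleotide variants, half-site ablations and random human genomic background sequences. Incubation lasted 1 h with ligand-free nuclear receptor dimers in PBS pH 7.4, 2% milk, 0.02% Triton X-100, 1 mM DTT, 0.2 mg/mL BSA and 0.4 mg/ml salmon testes DNA. Antibodies against each partner (one per run) detected bound dimers, and fluorescence scans were regression-normalized. Binding z-scores take the random background probes as reference.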

[2] = tested on: LXRa:RXRa (NR concentration 270 nM, RXRa partner concentration 90 nM)
Summary of the method: as §1

[3] = tested on: LXRa homodimer (NR concentration 270 nM)
Summary of the method: as §1

[4] = tested on: LXRb:RXRa (NR concentration 270 nM, RXRa partner concentration 90 nM)
Summary of the method: as §1

[5] = tested on: LXRb homodimer (NR concentration 270 nM)
Summary of the method: as §1

[6] = tested on: PPARa:RXRa (NR concentration 270 nM, RXRa partner concentration 90 nM)
Summary of the method: as §1

[7] = tested on: PPARg:RXRa (NR concentration 180 nM, RXRa partner concentration 90 nM)
Summary of the method: as §1

[8] = tested on: PPARg:RXRa 270nM:90nM, anti-RXR (NR concentration 270 nM, RXRa partner concentration 90 nM)
Summary of the method: as §1

[9] = tested on: PPARg:RXRa 30nM:10nM, anti-RXR (NR concentration 30 nM, RXRa partner concentration 10 nM)
Summary of the method: as §1

[10] = tested on: PPARg:RXRa 90nM:30nM, anti-RXR (NR concentration 90 nM, RXRa partner concentration 30 nM)
Summary of the method: as §1

[11] = tested on: PPARg:RXRa DBDmut IVT, anti-RXR (DBD mutation: RXRa K156A/R161A, NR concentration 270 nM, RXRa partner concentration 90 nM)
Summary of the method: as §1

[12] = tested on: PPARg:RXRa IVT, anti-PPARg (NR concentration 270 nM, RXRa partner concentration 90 nM)
Summary of the method: as §1

[13] = tested on: PPARg DBDmut:RXRa IVT, anti-PPARg (DBD mutation: PPARg1 K132A/R137A, NR concentration 270 nM, RXRa partner concentration 90 nM)
Summary of the method: as §1

[14] = tested on: PPARg DBDmut IVT, anti-PPARg (DBD mutation: PPARg1 K132A/R137A, NR concentration 270 nM)
Summary of the method: as §1

[15] = tested on: PPARg homodimer (NR concentration 180 nM)
Summary of the method: as §1

[16] = tested on: PXR:RXRa (NR concentration 270 nM, RXRa partner concentration 90 nM)
Summary of the method: as §1

[17] = tested on: PXR homodimer (NR concentration 270 nM)
Summary of the method: as §1

[18] = tested on: RARa:RXR (NR concentration 270 nM, RXRa partner concentration 90 nM)
Summary of the method: as §1

[19] = tested on: RARa homodimer (NR concentration 270 nM)
Summary of the method: as §1

[20] = tested on: RARb:RXRa (NR concentration 270 nM, RXRa partner concentration 90 nM)
Summary of the method: as §1

Sequence | PBM binding z-score [1] | PBM binding z-score [2] | PBM binding z-score [3] | PBM binding z-score [4] | PBM binding z-score [5] | PBM binding z-score [6] | PBM binding z-score [7] | PBM binding z-score [8] | PBM binding z-score [9] | PBM binding z-score [10] | PBM binding z-score [11] | PBM binding z-score [12] | PBM binding z-score [13] | PBM binding z-score [14] | PBM binding z-score [15] | PBM binding z-score [16] | PBM binding z-score [17] | PBM binding z-score [18] | PBM binding z-score [19] | PBM binding z-score [20]
TCTAGTTGGTCAAAGGTCACCCACTCGAAATGCG | 5.47 | 5.45 | 3.51 | 5.12 | 1.68 | 6.36 | 11.3 | 9.99 | 10.9 | 12.3 | 3.63 | 6.67 | 1.96 | 2.09 | 6.47 | 6.1 | 1.35 | 7.69 | 3.37 | 4.9
CCAGACAGGTGAGAACGTAACTCAGCCTCGATTA | -0.0139 | -0.0409 | 0.178 | 0.22 | -0.463 | 0.136 | 0.444 | -0.545 | -0.231 | -0.422 | 0.85 | 0.49 | 0.0295 | -0.354 | 0.692 | -0.267 | 0.209 | -0.0422 | 0.428 | 0.192
TCTTGTAGATCACCAGGAGGTTAAGAAAGATCGA | 0.307 | 1.28 | -0.0899 | 0.866 | -0.174 | 1.39 | -0.000569 | 1.19 | 2.45 | 1.52 | 1.92 | 1.27 | 0.392 | 0.634 | -0.00402 | 0.915 | -0.00438 | 1.15 | -0.698 | 0.672
GTACCAAGGTGAATAGGTCGTTTATGAGTAGGCG | 0.975 | 1.13 | 0.161 | 0.811 | -0.198 | 2.44 | 1.62 | 1.79 | 0.597 | 1.5 | 1.82 | 2.43 | 0.986 | 0.34 | 1.17 | 1 | 0.0793 | 1.92 | 0.555 | 2.01
CAGCCTAGGTCAGGGCCAGAATAGGAGGAACGTT | 1.68 | 0.905 | -0.589 | 0.734 | -1.02 | 2.04 | 1.06 | 0.725 | -0.241 | 0.0702 | 1.51 | 1.55 | -0.6 | -1.51 | 0.276 | 0.146 | -0.618 | 0.927 | -0.25 | 3.49
GTTCCAAGGTGAATAGGTCGTTGATGAGTAGGCG | 1.29 | 0.977 | -0.00758 | 0.642 | 0.0158 | 2.24 | 1.16 | 1.94 | 0.65 | 1.07 | 2.09 | 2.89 | -0.109 | 0.149 | 1.58 | 1.02 | 0.352 | 2.05 | 0.818 | 2.22
CCTGCTAGGTCATGGTCTGCTAATCTACAGTATG | 3.19 | 2.35 | 0.138 | 1.97 | -0.218 | 3.4 | 2.18 | 3.48 | 1.08 | 2.49 | 4.68 | 3.6 | 0.818 | -0.517 | 0.597 | 1.33 | -0.00693 | 2.22 | -0.00634 | 3.87
CGTCCAAGGTCAGAGAGGTCGGTGAATGCCGAGT | 4.71 | 3.52 | 0.408 | 2.4 | -0.461 | 3.87 | 2 | 2.92 | 0.323 | 1.8 | 2.42 | 2.66 | -0.525 | -1.08 | 0.814 | 3.88 | 5.12 | 2.96 | -0.301 | 4.51
AACTCTAGGTAACAAGTTCAGTGAAAGAGAGGAC | 0.335 | 0.477 | 0.364 | 0.379 | -0.166 | 1.58 | 1.32 | 1.72 | 0.492 | 1.31 | 3.33 | 2.65 | 0.517 | 0.445 | 0.677 | 1.37 | 1.37 | 0.703 | 0.522 | 1.4
TGGAGTAGGTTAGTCGGGGCATTCAGCCAACATA | 0.43 | 0.268 | 0.358 | 1.05 | 1.05 | 1.31 | 0.778 | 1.32 | 0.564 | 1.22 | 3.42 | 3.51 | -0.389 | -0.234 | 1.08 | 0.401 | 0.996 | 0.374 | 0.676 | 1.03
CCTCCAAGGTCAAAGGTCAGTGAAGAGATGACGG | 8.2 | 6.83 | 3.53 | 6.63 | 1.95 | 7.19 | 10.5 | 8.79 | 8.47 | 9.3 | 3.51 | 5.62 | 0.87 | -0.101 | 3.71 | 6.78 | 2.06 | 8.62 | 3.07 | 6.03
CCTATTAGTTGAACATAAGGGCAACCGAAGCTCG | 0.402 | 0.518 | 0.603 | 0.454 | 0.71 | 0.594 | 0.576 | 0.441 | 0.18 | 0.415 | 0.458 | 0.463 | 0.856 | 0.515 | 1.56 | 0.574 | 0.963 | 0.973 | 1.2 | 1.38
ATATGTAGGTTATCGGGTCATTCTGTTTGCGCAT | 3.44 | 3.6 | 2.23 | 3.26 | 1.27 | 4.93 | 6.86 | 6.16 | 3.52 | 5.94 | 7.83 | 7.65 | 3.52 | 2.76 | 2.77 | 3.48 | 1.54 | 3.91 | 1.87 | 2.57
ATATGTAGGGTAGCTGGGGTCATTCAGACTAGGC | 3.69 | 4.07 | 2.16 | 4.42 | 1.68 | 5.28 | 5.01 | 4.85 | 2.14 | 3.95 | 5.27 | 5.46 | 1.65 | 3.4 | 2.54 | 6.03 | 3.77 | 5.97 | 0.388 | 2.87
AGTCACAGTTCACTAGGTAACGTAAGATTCAGCT | 0.936 | 1.66 | 0.659 | 1.19 | 0.166 | 2.84 | 2.96 | 3.17 | 1.06 | 2.12 | 2.42 | 3.71 | 1.36 | 0.988 | 1.05 | 1.35 | 0.619 | 1.25 | 0.737 | 2.31
